This is a sample that favours compounds with a hit; in the whole collection about 1.6% have one here.
MOR-DOR inv ag – inverse agonists of MOR-DOR heterodimerization, primary screen, cell-based, luminescence; Mu-type opioid receptor (Homo sapiens) + Delta-type opioid receptor (Homo sapiens), …; cell-based MOR-DOR heterodimer luminescence, inverse agonism; inhibition, % at 9.3 µM; 340,000 compounds, 0.21% hits; in the data active = inhibition above about 22%, passing the limit was not always enough;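 also: 0% = cells with DMSO and 100% = wells without cells with DMSO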
MOR-DOR ag-1 – agonists of OPRM1-OPRD1 heterodimerization, primary screen, cell-based, luminescence | Mu-type opioid receptor (Homo sapiens) + Delta-type opioid receptor (Homo sapiens), … | cells | activation, % at 9.3 µM | 340,000 compounds, 0.3% hits | AID 504326, 2011;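 also: 0% = vehicle-treated cells and 100% = reference agonist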
HTR5A inv ag – HTR5A inverse agonists in luminescence cell assay, primary screen, counter-screen for OPRM1-OPRD1 heterodimer inverse agonist project, full-deck HTS. 5-hydroxytryptamine receptor 5A (Homo sapiens), P47898. HTR5A cell line, inverse agonism. inhibition, % at 9.3 µM. 340,000 compounds, 0.083% hits; in the data active = inhibition mostly above about 23%, no sharp cut-off; inactive = mostly below about 18%;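 also: 0% = cells with DMSO and 100% = no-cell wells with DMSO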
HTR5A ag ctr – HTR5A agonists in luminescence cell assay, primary screen, counter-screen for OPRM1-OPRD1 heterodimer agonist project, full-deck HTS | activation, % at 9.3 µM | AID 504692, 2011 | 340,000 compounds, 0.61% hits | cell-based; in the data active = activation mostly above about 9.5%, no sharp cut-off; inactive = mostly below about 7.6%;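 also: 0% = cells with vehicle only and 100% = reference agonist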
HTR2A ag – mouse Htr2a agonists via beta-arrestin recruitment, primary screen, cell-based, luminescence; CHO-K1 mHTR2A beta-arrestin complementation; percent of 30 µM serotonin response; 360,000 compounds, 0.66% hits; activation, % at 7.6 µM; 5-hydroxytryptamine receptor 2A (Mus musculus), P35363;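 active = activation above a run cutoff, the mean activation of all tested compounds plus 3 SD, cut at about 14% in these data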;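 also: 0% = plate median of compound wells and 100% = 30 µM serotonin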
Target sequence (P35363 whole entry, looked up): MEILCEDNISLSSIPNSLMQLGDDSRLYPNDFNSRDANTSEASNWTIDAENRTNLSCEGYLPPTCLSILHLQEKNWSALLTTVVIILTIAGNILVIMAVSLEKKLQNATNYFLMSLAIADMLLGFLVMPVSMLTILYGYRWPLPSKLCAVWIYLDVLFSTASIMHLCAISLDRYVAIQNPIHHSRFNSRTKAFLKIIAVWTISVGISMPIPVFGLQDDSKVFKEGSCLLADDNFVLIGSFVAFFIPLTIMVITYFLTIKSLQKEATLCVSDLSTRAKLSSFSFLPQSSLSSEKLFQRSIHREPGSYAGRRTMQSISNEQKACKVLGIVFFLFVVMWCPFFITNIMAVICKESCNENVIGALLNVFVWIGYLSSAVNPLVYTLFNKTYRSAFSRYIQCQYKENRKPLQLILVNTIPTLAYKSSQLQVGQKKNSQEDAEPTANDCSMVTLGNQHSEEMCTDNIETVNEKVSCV
MOR-DOR ag-2 – OPRM1-OPRD1 heterodimerization promoters, counter-screen for HTR5A agonist project, cell-based, luminescence; activation, % at 9.3 µM; 800 compounds, 13% hits; AID 504913, 2011; U2OS counter-screen cells, complementation luminescence, 3 h; shares compounds with HTR5A ag ctr
HTR5A ag confirm – HTR5A agonists, retest of hits, confirmation, cell-based, luminescence | shares compounds with HTR5A ag ctr | HTR5A agonist cell assay | activation, % at 9.3 µM | 800 compounds, 17% hits | AID 504915, 2011; in the data active = activation above about 17%;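 also: 0% = cells with vehicle only and 100% = full reference agonist response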
MOR ag counter – OPRM1 agonists via beta-arrestin recruitment, confirmation, counter-screen for mouse HTR2A agonist project, cell-based, luminescence, single concentration; AID 624380, 2012; activation, % at 9.3 µM; U2OS OPRM1 beta-arrestin PathHunter; DMSO 0%, DAMGO 9.3 µM 100%; 2,300 compounds, 5.3% hits; shares compounds with HTR2A ag;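 active = mean activation above the mean of DMSO-only wells plus 3 SD, cut at about 0.5% in these data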
HTR2A ag conf – mouse HTR2A agonists, beta-arrestin recruitment, confirmation, cell-based, luminescence, CHO-K1 PathHunter, triplicate; shares compounds with HTR2A ag; DMSO 0%, 30 µM serotonin 100%; activation, % at 7.6 µM; 2,300 compounds, 19% hits; AID 624381, 2012;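 active = mean activation across triplicates above the hit threshold derived in the original primary screen, cut at about 15% in these data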
The depositor's hits bear a star. Rule as the data show it, unless noted: active = activation above about 18%; inactive = the rest.

Screening O=C(C(Cc1ccccc1)NS(=O)(=O)c1ccc(F)cc1)N1CCC2(CC1)OCCO2 (stereo not given) returned MOR-DOR inv ag 13, MOR-DOR ag-1 -2, HTR5A inv ag 16, HTR5A ag ctr -6, HTR2A ag 17*, MOR ag counter -1 and HTR2A ag conf 1.
CCOC(=O)[C@]12Cc3cc(Cl)ccc3[C@H]1N(C(C)C)C(=O)c1ccccc12 was read as HTR2A ag 7.
For CCCN(CCC)C(=O)Cc1c(-c2ccc(Cl)cc2)nc2c(Cl)cc(Cl)cn12 the results were MOR-DOR inv ag 7, MOR-DOR ag-1 -1, HTR5A inv ag -2, HTR5A ag ctr 1, HTR2A ag 15*, MOR ag counter -1 and HTR2A ag conf 2.
`COc1cc(/C=C2\C(=O)NC(=O)N(c3ccccc3)C2=O)cc(OC)c1OC` gave MOR-DOR inv ag 1, MOR-DOR ag-1 0, HTR5A inv ag 1, HTR5A ag ctr 3, HTR2A ag 15*, MOR ag counter 0 and HTR2A ag conf -2.
`COC(=O)C1=C(C(=O)OC)C2OC1c1cc3ccccc3cc12` gave MOR-DOR inv ag 26, MOR-DOR ag-1 -6, HTR5A inv ag -9, HTR5A ag ctr 2 and HTR2A ag -9.
For O=c1[nH]c2ccccc2n1C1CCN(Cc2ccc(-c3[nH]c4cc5ncnc5cc4nc3-c3ccccc3)cc2)CC1 the results were HTR2A ag -2.
For NCC(O)c1cc(O)c(O)cc1F (stereo not given) the results were MOR-DOR inv ag -4, MOR-DOR ag-1 1, HTR5A inv ag 6, HTR5A ag ctr -2, HTR2A ag 56*, MOR ag counter 0 and HTR2A ag conf 149*.
Fc1cccc(-c2ccc3c(c2)CN(C(=S)NCCc2ccccc2)Cc2cnnn2-3)c1 was read as HTR2A ag -6.
`NCCc1c[nH]c2ccc(C(N)=O)cc12` gave MOR-DOR inv ag 11, MOR-DOR ag-1 -2, HTR5A inv ag -216, HTR5A ag ctr 96*, HTR2A ag 28*, MOR-DOR ag-2 0, HTR5A ag confirm 83*, MOR ag counter 0 and HTR2A ag conf 15*.
Screening COc1cc(CNCCc2c[nH]c3ccccc23)cc(OC)c1OC returned HTR2A ag -4.
For NCCNc1ccc([N+](=O)[O-])c2cccnc12 the results were MOR-DOR inv ag 3, MOR-DOR ag-1 -1, HTR5A inv ag -14, HTR5A ag ctr 1, HTR2A ag 22*, MOR ag counter -1 and HTR2A ag conf 6.
FC(F)(F)Oc1ccc(NC2=NCCCS2)cc1 was read as MOR-DOR inv ag 6, MOR-DOR ag-1 -1, HTR5A inv ag 15, HTR5A ag ctr -4, HTR2A ag 15*, MOR ag counter -1 and HTR2A ag conf -1.
`CN1CCC(c2c[nH]c3ccc(O)cc23)CC1` gave MOR-DOR inv ag -2, MOR-DOR ag-1 0, HTR5A inv ag -72, HTR5A ag ctr 29, HTR2A ag 50*, MOR ag counter 0 and HTR2A ag conf 32*.
For COc1ccc(CCNCc2sccc2C)cc1 the results were MOR-DOR inv ag 5, MOR-DOR ag-1 -1, HTR5A inv ag 11, HTR5A ag ctr -3, HTR2A ag 25*, MOR ag counter 0 and HTR2A ag conf 9.
Screening COc1ccc(C(=O)C(Cc2ccccc2)N(C)C)cc1 (stereo not given) returned MOR-DOR inv ag 16, MOR-DOR ag-1 -3, HTR5A inv ag 9, HTR5A ag ctr 3 and HTR2A ag -4.
`CCCN(CCC)[C@@H]1CCc2cccc(O)c2C1` gave MOR-DOR inv ag 5, MOR-DOR ag-1 -1, HTR5A inv ag -152, HTR5A ag ctr 43*, HTR2A ag 58*, MOR-DOR ag-2 1, HTR5A ag confirm 67*, MOR ag counter 0.8* and HTR2A ag conf 126*.
Screening CCOC(=O)CNC(=O)N1Cc2cc(N3CCOCC3)ccc2-n2nncc2C1 returned HTR2A ag 3.
`CNC(=O)C[C@H]1CC[C@@H]2NC[C@H](O)COC[C@H]2O1` gave HTR2A ag 0.
CCCCn1nnnc1C(CCSC)N1CCC2(CC1)C(=O)NCN2c1ccccc1 (stereo not given) was read as HTR2A ag -1.
For CNCCc1c[nH]c2ccc(O)cc12 the results were MOR-DOR inv ag 9, MOR-DOR ag-1 -2, HTR5A inv ag -304, HTR5A ag ctr 124*, HTR2A ag 59*, MOR-DOR ag-2 3, HTR5A ag confirm 6, MOR ag counter 0 and HTR2A ag conf 141*.
c1coc(CN2Cc3ccccc3-n3nncc3C2)c1 was read as HTR2A ag 18*, MOR ag counter -1 and HTR2A ag conf -2.
`COc1ccc2[nH]cc(CCN(C)C)c2c1` gave MOR-DOR inv ag 8, MOR-DOR ag-1 -1, HTR2A ag 49*, MOR ag counter -1 and HTR2A ag conf 36*.
COc1ccc2[nH]cc(C(=O)CN(C)C)c2c1 was read as MOR-DOR inv ag 15, MOR-DOR ag-1 -3, HTR5A inv ag 11, HTR5A ag ctr -2 and HTR2A ag -3.
Screening FC(F)(F)c1cccc(NC2=NCCCS2)c1 returned MOR-DOR inv ag 12, MOR-DOR ag-1 -2, HTR5A inv ag 6, HTR5A ag ctr 4 and HTR2A ag -2.
For Cc1cccc(CCNCc2cc3cccc(C)c3[nH]c2=O)c1 the results were MOR-DOR inv ag -3, MOR-DOR ag-1 1, HTR5A inv ag -54, HTR5A ag ctr 15*, HTR2A ag 21*, MOR-DOR ag-2 1, HTR5A ag confirm 2, MOR ag counter -1 and HTR2A ag conf 6.
Screening C=CCn1c(O)c(C(CC)=NCCc2ccccc2)c(=O)[nH]c1=O returned MOR-DOR inv ag 6, MOR-DOR ag-1 -1, HTR5A inv ag 16, HTR5A ag ctr -7 and HTR2A ag -7.

Assay outcomes: PubChem, The Scripps Research Institute Molecular Screening Center
